ATG4B inh – ATG4B protease inhibitors, primary screen, biochemical, fluorescence, uHTS; Cysteine protease ATG4B (Homo sapiens), Q9Y4P1; inhibition, % at 8.33 µM; ATG4B cleavage of LC3-PLA2, NBD-HPC fluorescence, 1 h; 340,000 compounds, 0.51% hits; in the data active means inhibition above about 40%
Target sequence (Q9Y4P1 whole entry, looked up): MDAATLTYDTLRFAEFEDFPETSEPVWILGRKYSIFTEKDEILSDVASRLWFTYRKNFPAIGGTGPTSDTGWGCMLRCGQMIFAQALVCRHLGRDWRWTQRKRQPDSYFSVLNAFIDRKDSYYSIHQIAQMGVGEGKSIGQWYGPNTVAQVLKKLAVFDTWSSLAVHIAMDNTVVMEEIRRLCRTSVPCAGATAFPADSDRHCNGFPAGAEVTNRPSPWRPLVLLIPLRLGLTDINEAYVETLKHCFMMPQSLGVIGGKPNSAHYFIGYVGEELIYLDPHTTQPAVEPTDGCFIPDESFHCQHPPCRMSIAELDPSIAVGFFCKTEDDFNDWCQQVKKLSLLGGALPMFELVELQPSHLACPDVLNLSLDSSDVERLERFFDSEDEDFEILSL
Vif inh – HIV Vif self-association inhibitors, primary screen, imaging, HEK293T, single point; HEK293T cells, Vif self-association by quenched fluorescence, 24 h; inhibition, % at 7.49 µM; 340,000 compounds, 0.35% hits; in the data active means inhibition above about 50%, passing the limit was not always enough
Glyco luc inh – increase of ERlucT glycosylation luciferase signal, primary screen, N-linked glycosylation inhibitor project, D54 ERlucT cells, luminescence, set 2 | D54 ERlucT glycosylation luciferase reporter, 24 h; percent of 100 nM tunicamycin response | reporter increase, % at 12.5 µM | 360,000 compounds, 0.23% hits | AID 588692, 2011;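 active means mean luciferase reporter signal, scaled so untreated is 0 and the glycosylation-blocking control 100, at or above a set limit in every replicate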;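 further: luciferase carries N-glycosylation sites so blocking glycosylation raises the light; 0% = median of neutral control wells and 100% = median of 100 nM tunicamycin wells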
DSG3 Ab inh – inhibitors of pemphigus antibody binding to DSG3, primary screen, biochemical, bead-based, flow cytometry, scFv-GFP. Desmoglein-3 (Homo sapiens), P32926. DSG3-coupled beads, scFv-anti-DSG3-GFP binding; stronger effect = lower value. binding (percent of control), % at 10 µM. 310,000 compounds, 0.48% hits. AID 588358, 2011;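 active means binding more than 3 SD below its plate's average and above zero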
CaV13 ICDI inh – Primary screen for inhibitors of IQ motif and Ca2+-dependent inactivation inhibitor domain binding in CACNA1D, Förster resonance energy transfer in living cells, …; HEK cells, CFP/YFP FRET ICDI-IQ, plate reader, 10 min; percent FRET-ratio fall versus neutral wells; inhibition, % at 12.3 µM; 340,000 compounds, 0.098% hits;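 active means mean replicate inhibition of at least 30% and at least 1% of replicates passing that level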;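 further: 0% = median of the neutral control wells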
NSD2 HMT inh – NSD2 histone methyltransferase inhibitors, primary screen, biochemical, AlphaScreen, single concentration, set 2. Histone-lysine N-methyltransferase NSD2 (Homo sapiens), O96028. NSD2 peptide methylation, 120 min. inhibition, % at 12.5 µM. 310,000 compounds, 0.54% hits. AID 743445, 2014
ATG4B confirm – ATG4B protease inhibitors, retest, confirmation, biochemical, fluorescence, single concentration; shares compounds with ATG4B inh; ATG4B protease fluorescent substrate cleavage assay; inhibition, % at 8.33 µM; 320 compounds, 92% hits; in the data active means inhibition above about 39%
PLA2 ctr – PLA2 enzyme inhibition, counter-screen for ATG4B inhibitor project, biochemical, single concentration, uHTS hits | shares compounds with ATG4B inh | purified PLA2, NBD-C6-HPC fluorescence, 45 min | inhibition, % at 8.33 µM | 1,600 compounds, 66% hits | AID 588402, 2011
* hit, by the source's call; . = no result given. This is a sample that favours compounds with a hit; in the whole collection about 1.9% have one here. Unless noted, no stated cut-off is given here; in the data, active means inhibition above about 50%; inactive means the rest.

SMILES	ATG4B inh	Vif inh	Glyco luc inh	DSG3 Ab inh	CaV13 ICDI inh	NSD2 HMT inh	PLA2 ctr	others
C/C(CCc1oc2ccc(Cl)cc2c1-c1ccc(C)o1)=N\O	46*	-7	0	.	.	6	71*
Cc1nn(CCCC(=O)Nc2cc(Oc3ccc(F)cc3)cc([N+](=O)[O-])c2)c(C)c1[N+](=O)[O-]	56*	-3	-3	109	-2	38	60*
O=S(=O)(c1ccc(F)cc1)N1CCN(CC(O)COc2ccccc2F)CC1 (stereo not drawn)	-2	-3	1	101	-2	-2	.
Cc1cc(=O)oc2c(C)c(OC(=O)c3ccco3)ccc12	1	18	-3	111	-6	18	.
Cc1c(Cl)cccc1NC(=S)NCc1ccccc1Cl	79*	-5	-8	106	-3	5	83*
CN1N=C(C(=O)Nc2ccc3c(c2)CCC3)CCC1=O	1	0	2	104	-4	3	.
Nc1nnc(Cc2ccc(Cl)cc2Cl)s1	71*	0	-2	.	.	1	76*
CC1Cc2ccccc2N1C(=O)COC(=O)c1c2c(nc3ccccc13)CCCCC2 (stereo not drawn)	44*	10	-6	105	-6	-2	49
Cc1onc(-c2ccccc2)c1CNC(=O)Nc1cccc(Cl)c1	46*	-2	-5	.	-14	-5	44	ATG4B confirm=73*
O=C(Cn1cccc1C(=O)c1ccccc1)NCCc1ccc(Cl)cc1	45*	13	0	.	-2	1	53*
Cc1ccc(/C=C/C(=O)OCC(=O)NCCc2ccc(S(N)(=O)=O)cc2)o1	-4	8	1	88	-5	4	.
O=c1c2ccccc2nc(/C=C/c2ccc(O)cc2)n1CCc1ccccc1	48*	-2	-4	94	-7	12	48	ATG4B confirm=72*
CCn1cc(C(=O)NCc2cccc(C(F)(F)F)c2)c(=O)c2ccc(C)nc21	53*	-12	0	92	-21	-3	50
Cc1noc(C)c1S(=O)(=O)N1CCC(C(=O)N2CCC(C)CC2)CC1	-4	13	5	80	.	-1	.
CCOC(=O)c1sc(NC(=O)CSc2ncn[nH]2)c(C#N)c1C	-2	.	-2	102	-9	-2	.
S=c1[nH]nc(-c2cc(-c3ccco3)[nH]n2)n1-c1ccccc1Cl	50*	6	4	99	-5	.	-7
O=C(c1ccc(-n2c(SCc3cc(F)ccc3F)nc3ccccc3c2=O)cc1)N1CCOCC1	47*	-1	-9	87	-2	0	9	ATG4B confirm=63*
Cc1c(Cl)c([N+](=O)[O-])nn1CCCC(=O)Nc1cc(Oc2ccccc2)cc([N+](=O)[O-])c1	89*	-18	1	103	-2	-1	88*
Clc1cccc(Oc2cnns2)c1Cl	1	0	0	105	-2	-2	.
COc1cc2c(cc1OC)CN(C(=O)c1cc3ccccc3oc1=O)CC2	-2	.	12	102	-5	-1	.
CC1(C)Cc2c(sc(NC(=O)c3ccco3)c2C(=O)O)CO1	-6	-2	2	103	-9	.	.
CN1CCN(CC(=O)N/N=C/c2ccc(F)c(F)c2)CC1	-1	-10	4	97	-5	-1	.

Screens: PubChem, several laboratories
